Reference: PubChem BioAssay (EPA / NIEHS)
Several values for one entry are separate records, joined by “and”; a condition that tells them apart may be missing. Equal entries are not always repeated. Where a structure was tested more than once in an assay, its records may differ in their call. Activity calls are given as the source filed them. The calls were made as follows: active = hit-call score of the fitted dose curve at least 0.9, where 1 is the maximum; inactive = score below 0.9.

test: CCTE_Shafer_MEA_dev_network_spike_peak: CCTE's Neural Network Formation Assay for Mean Number of Electrodes in Network Spike, Shafer Lab (AID 2284049);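 as to AC50: fitted for loss of signal meaning fewer electrodes in network spikes than DMSO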
Summary of the method: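 Rat cortical primary culture, 1.5 x 10^5 cells/well, 48-well MEA (16 electrodes/well). Dosing day 0 through DIV 12, full media/compound exchange DIV 5, 9. AxIS adaptive spike detection; AUC over days 5/7/9/12; loss-of-signal vs DMSO.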

Compound | AC50 | outcome
BrC1CC(Br)CC(Br)CC(Br)CC(Br)CC(Br)C1 (stereo not given) | 7.04 µM (active) | 
CC(CNC(=S)[S-])NC(=S)[S-].[Zn+2] (stereo not given) | 20.9 µM (active) | 
CC(=O)N[C@@H](CC(=O)O)C(=O)O |  | inactive
CC(C)c1nn(C(=O)NC(C)(C)C)c(=O)n1N |  | inactive
Cc1[nH]n(C)c(=O)c1C(=O)c1ccc(C(F)(F)F)cc1S(C)(=O)=O |  | inactive
Brc1cc(Br)c(Oc2cc(Br)c(Br)cc2Br)cc1Br |  | inactive
F |  | inactive
[O]=[V]([OH])([OH])[OH] | 10.7 µM (active) | 
CCCCCC(C)(CC)C(=O)NC (stereo not given) |  | inactive
C[C@@H]1CCO[C@H]2Cn3cc(C(=O)NCc4ccc(F)cc4F)c(=O)c(O)c3C(=O)N12 | 1.11 µM (active) | 
CN(C)CCCn1cc(C2=C(c3c[nH]c4ccccc34)C(=O)NC2=O)c2ccccc21 | 3.8 µM (active) and 3.08 µM (active) and 5 µM (active) | 
CCCCCC=C(C)C(CC)CCO (stereo not given) |  | inactive
CCc1ccccc1 |  | inactive
C[C@@H]1CC[C@@H](C(C)(C)O)[C@H](O)C1 |  | inactive
CC(C)O | 8.39 µM (active) | 

test: CCTE_Shafer_MEA_dev_spike_duration_mean: CCTE's Neural Network Formation Assay for Mean Spike Duration, Shafer Lab (AID 2284051);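 also: mean network spike duration pooled as area under curve over DIV 5 to 12 recordings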;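 as to AC50: potency for a decrease in mean network spike duration versus DMSO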
Summary of the method: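 Primary rat cortical neurons on 16-electrode MEA wells (PEI-coated, laminin in plating drop), exposed from plating through DIV 12 with compound renewed at DIV 5 and 9. Mean network-spike duration recorded DIV 5, 7, 9, 12; trapezoidal AUC across days, DMSO baseline.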

Compound | AC50 | outcome
BrC1CC(Br)CC(Br)CC(Br)CC(Br)CC(Br)C1 (stereo not given) | 3.57 µM (active) | 
CC(CNC(=S)[S-])NC(=S)[S-].[Zn+2] (stereo not given) | 8.64 µM (active) | 
CC(=O)N[C@@H](CC(=O)O)C(=O)O |  | inactive
CC(C)c1nn(C(=O)NC(C)(C)C)c(=O)n1N |  | inactive
Cc1[nH]n(C)c(=O)c1C(=O)c1ccc(C(F)(F)F)cc1S(C)(=O)=O |  | inactive
Brc1cc(Br)c(Oc2cc(Br)c(Br)cc2Br)cc1Br |  | inactive
F |  | inactive
[O]=[V]([OH])([OH])[OH] | 15 µM (active) | 
CCCCCC(C)(CC)C(=O)NC (stereo not given) | 9.92 µM (active) | 
C[C@@H]1CCO[C@H]2Cn3cc(C(=O)NCc4ccc(F)cc4F)c(=O)c(O)c3C(=O)N12 | 0.901 µM (active) | 
CN(C)CCCn1cc(C2=C(c3c[nH]c4ccccc34)C(=O)NC2=O)c2ccccc21 | 6.41 µM (active) and 5 µM (active) and 3.28 µM (active) | 
CCCCCC=C(C)C(CC)CCO (stereo not given) |  | inactive
CCc1ccccc1 |  | inactive
C[C@@H]1CC[C@@H](C(C)(C)O)[C@H](O)C1 |  | inactive
CC(C)O | 14.3 µM (active) | 

test: CCTE_Shafer_MEA_dev_network_spike_duration_std: CCTE's Neural Network Formation Assay for Standard Deviation of Network Spike Duration, Shafer Lab (AID 2284052);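 also: area under curve of spike duration SD across recording days 5 to 12; hits are decreases in network spike duration SD versus DMSO vehicle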
Summary of the method: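 Primary rat cortical neurons on PEI-coated 16-electrode MEA wells, exposed from plating day 0 through day 12 with compound renewed at DIV 5 and 9. Network spike duration SD recorded on days 5, 7, 9, 12, collapsed as trapezoidal AUC; loss-of-signal fit versus DMSO.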

Compound | AC50 | outcome
BrC1CC(Br)CC(Br)CC(Br)CC(Br)CC(Br)C1 (stereo not given) | 5.04 µM (active) | 
CC(CNC(=S)[S-])NC(=S)[S-].[Zn+2] (stereo not given) | 3.38 µM (active) | 
CC(=O)N[C@@H](CC(=O)O)C(=O)O |  | inactive
CC(C)c1nn(C(=O)NC(C)(C)C)c(=O)n1N |  | inactive
Cc1[nH]n(C)c(=O)c1C(=O)c1ccc(C(F)(F)F)cc1S(C)(=O)=O |  | inactive
Brc1cc(Br)c(Oc2cc(Br)c(Br)cc2Br)cc1Br |  | inactive
F |  | inactive
[O]=[V]([OH])([OH])[OH] |  | inactive
CCCCCC(C)(CC)C(=O)NC (stereo not given) |  | inactive
C[C@@H]1CCO[C@H]2Cn3cc(C(=O)NCc4ccc(F)cc4F)c(=O)c(O)c3C(=O)N12 |  | inactive
CN(C)CCCn1cc(C2=C(c3c[nH]c4ccccc34)C(=O)NC2=O)c2ccccc21 |  | inactive
CCCCCC=C(C)C(CC)CCO (stereo not given) |  | inactive
CCc1ccccc1 |  | inactive
C[C@@H]1CC[C@@H](C(C)(C)O)[C@H](O)C1 |  | inactive
CC(C)O |  | inactive

test: CCTE_Shafer_MEA_dev_per_network_spike_spike_number_mean: CCTE's Neural Network Formation Assay for Mean Number of Spikes in a Network Spike, Shafer Lab (AID 2284053);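 as to AC50: fitted as decrease in spikes per network spike relative to DMSO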
Summary of the method: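 Primary rat cortical neurons on 48-well, 16-electrode MEA plates were exposed from plating to DIV 12, with dosing renewed on DIV 5 and 9. Spikes per network spike (0.05 s peak window) were recorded on DIV 5, 7, 9 and 12 and collapsed as trapezoidal AUC versus DMSO.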

Compound | AC50 | outcome
BrC1CC(Br)CC(Br)CC(Br)CC(Br)CC(Br)C1 (stereo not given) | 4.17 µM (active) | 
CC(CNC(=S)[S-])NC(=S)[S-].[Zn+2] (stereo not given) | 24.7 µM (active) | 
CC(=O)N[C@@H](CC(=O)O)C(=O)O |  | inactive
CC(C)c1nn(C(=O)NC(C)(C)C)c(=O)n1N |  | inactive
Cc1[nH]n(C)c(=O)c1C(=O)c1ccc(C(F)(F)F)cc1S(C)(=O)=O |  | inactive
Brc1cc(Br)c(Oc2cc(Br)c(Br)cc2Br)cc1Br |  | inactive
F |  | inactive
[O]=[V]([OH])([OH])[OH] | 13.9 µM (active) | 
CCCCCC(C)(CC)C(=O)NC (stereo not given) |  | inactive
C[C@@H]1CCO[C@H]2Cn3cc(C(=O)NCc4ccc(F)cc4F)c(=O)c(O)c3C(=O)N12 | 0.983 µM (active) | 
CN(C)CCCn1cc(C2=C(c3c[nH]c4ccccc34)C(=O)NC2=O)c2ccccc21 | 1.61 µM (active) and 2.57 µM (active) and 5 µM (active) | 
CCCCCC=C(C)C(CC)CCO (stereo not given) |  | inactive
CCc1ccccc1 |  | inactive
C[C@@H]1CC[C@@H](C(C)(C)O)[C@H](O)C1 |  | inactive
CC(C)O | 5.31 µM (active) | 

test: CCTE_Shafer_MEA_dev_per_network_spike_spike_percent: CCTE's Neural Network Formation Assay for Percent of Spikes in a Network Spike, Shafer Lab (AID 2284054)
Summary of the method: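 Rat primary cortical cultures, 1.5 x 10^5 cells/well on MEA. Continuous compound exposure d0–12, medium/compound renewed DIV 5, 9. Network-spike spike % (0.05 s peak window), AUC over 4 recordings, DMSO baseline.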

Compound | AC50 | outcome
BrC1CC(Br)CC(Br)CC(Br)CC(Br)CC(Br)C1 (stereo not given) | 6.85 µM (active) | 
CC(CNC(=S)[S-])NC(=S)[S-].[Zn+2] (stereo not given) | 91.5 µM (active) | 
CC(=O)N[C@@H](CC(=O)O)C(=O)O |  | inactive
CC(C)c1nn(C(=O)NC(C)(C)C)c(=O)n1N |  | inactive
Cc1[nH]n(C)c(=O)c1C(=O)c1ccc(C(F)(F)F)cc1S(C)(=O)=O |  | inactive
Brc1cc(Br)c(Oc2cc(Br)c(Br)cc2Br)cc1Br |  | inactive
F |  | inactive
[O]=[V]([OH])([OH])[OH] | 15 µM (active) | 
CCCCCC(C)(CC)C(=O)NC (stereo not given) |  | inactive
C[C@@H]1CCO[C@H]2Cn3cc(C(=O)NCc4ccc(F)cc4F)c(=O)c(O)c3C(=O)N12 | 0.691 µM (active) | 
CCCCCC=C(C)C(CC)CCO (stereo not given) | 5 µM (active) | inactive
CCc1ccccc1 |  | inactive
C[C@@H]1CC[C@@H](C(C)(C)O)[C@H](O)C1 |  | inactive
CC(C)O |  | inactive
